D2 antag = antagonizes the human D2 dopamine receptor; P14416; HEK293 TREx D2 cells, calcium flux, dopamine EC80; inhibition, % at 10 µM; 340,000 tested, 2% active; in the data active = inhibition above about 30%; inactive = below that, where a call was filed; also: 0% is about no effect
Target sequence (P14416 whole entry, looked up): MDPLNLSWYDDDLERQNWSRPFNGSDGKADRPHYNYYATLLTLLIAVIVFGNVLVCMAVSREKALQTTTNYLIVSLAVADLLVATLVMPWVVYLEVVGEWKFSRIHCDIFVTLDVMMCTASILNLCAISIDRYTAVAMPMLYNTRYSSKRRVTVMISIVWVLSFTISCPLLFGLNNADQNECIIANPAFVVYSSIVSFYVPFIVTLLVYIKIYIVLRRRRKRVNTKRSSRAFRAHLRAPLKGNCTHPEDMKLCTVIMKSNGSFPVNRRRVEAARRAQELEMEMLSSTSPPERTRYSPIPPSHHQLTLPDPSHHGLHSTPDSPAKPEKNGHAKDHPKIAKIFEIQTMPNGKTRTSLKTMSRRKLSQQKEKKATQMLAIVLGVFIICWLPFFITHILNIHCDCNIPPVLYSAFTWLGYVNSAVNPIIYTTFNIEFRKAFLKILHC
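Overnight-induced (tetracycline, 30 C) HEK293 T-REx cells carrying force-coupled D2 receive a no-wash calcium dye, then compound, then EC80 dopamine at 180 s; signals are read kinetically throughout.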
D2 ag-1 = D2 dopamine receptor (human) agonism | P14416 | HEK293 T-REx D2 cells, calcium flux agonist mode | activation, % at 2 µM | 340,000 tested, 0.53% active;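 active = activation over 3 SD above normal in the single-dose calcium agonist read, cut at about 30% in these data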; also: 0% is about no effect
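Agonism is scored from calcium flux in a force-coupled, inducible HEK293 cell line expressing D2, read kinetically for 180 s after compound addition against dopamine controls.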
D2 PAM-1 = positive allosteric modulators of human D2 dopamine receptor; HEK293 T-REx D2, calcium flux, EC20 dopamine potentiation; potentiation, % at 10 µM; 340,000 tested, 0.34% active;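 active = potentiation over 3 SD above the plate norm, cut at about 30% in these data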; also: 0% is about no effect
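Tetracycline-induced HEK293 T-REx cells force-coupled to calcium signalling expressed D2; compounds were pin-added after a 10 s baseline, read kinetically 180 s, then an EC20 dopamine challenge followed with a further 180 s calcium read.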
D2 ag-2 = agonists of human D2 dopamine receptor (beta-arrestin); P14416; DiscoveRx PathHunter D2 beta-arrestin, luminescence, 90 min; 100% = 57 uM dopamine signal; activation, % (concentration not given with the values); 360,000 tested, 0.084% active; in the data active = activation above about 40%; inconclusive = between about 15% and that limit
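Agonist mode: compounds alone added to overnight-plated D2 PathHunter cells for 90 min at 37 C, with 57 uM final dopamine (EC100) defining full response. Beta-arrestin recruitment detected by chemiluminescent reagent, read after 1 h at ambient temperature.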
D2 PAM-2 = potentiates the human D2 dopamine receptor allosterically; P14416; AID 624464; potentiation, % (test concentration not listed); 360,000 tested, 0.23% active; DiscoveRx D2 beta-arrestin cells, luminescence, 90 min; 100% = 57 uM dopamine signal; in the data active = potentiation above about 50%; inconclusive = mostly about 30% to 49%
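PathHunter beta-arrestin assay in DiscoveRx D2 cells. Compounds were added with an EC20 of dopamine (50 nM final) for 90 min at 37 deg C. Luminescence was read 1 h after detection reagent, with 57 uM dopamine as the EC100 control.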
* hit, by the source's call; ? = inconclusive; / = not tested or not shown; ! = not confirmed by another sample. Hits are enriched below; roughly 2.4% of the tested compounds scored in any of these assays.

SMILES	D2 antag	D2 ag-1	D2 PAM-1	D2 ag-2	D2 PAM-2
COc1cccc(-n2c(SCC(N)=O)nc3ccccc3c2=O)c1	27.9	5.3	10.6	-0.6	3.6
O=C(O)CCCn1cc(NC(=O)COc2ccc([N+](=O)[O-])cc2)cn1	-5.6	0.2	30.6*	-1.5	-1.1
COc1ccccc1-c1cc(C(=O)N/N=C/c2ccoc2)c2ccccc2n1	79.1*	-0.7	-20.7	-2.6	-15.5
N/C(=N\OC(=O)c1ccc(Cl)cc1Cl)c1cccnc1	9.7	1.0	6.4	50.5*	9.1
CC(=O)NC(CC(=O)NC(C)c1ccc(Cl)cc1Cl)c1ccccc1 (centres undefined)	34.4*	-5.1	-4.8	-0.9	-16.3
COc1ccc2nc(C(c3ccc(C)cc3)n3c(-c4ccccc4Br)nc4ccccc43)[nH]c2c1 (centres undefined)	/	/	/	5.8	1.2
COc1ccc(CC(=O)Nc2nncs2)cc1OC	-7.6	1.1	-5.1	0.8	11.1
O=C(/C=C/c1ccc(Cl)cc1)Nc1nc(-c2cccs2)ns1	/	2.1	9.0	/	/
COC(=O)c1ccccc1NC(=O)c1c(C)oc2ncn(C)c(=O)c12	/	-0.1	3.5	/	/
Nc1cccc(C(=O)OCC(=O)Nc2cccc3c2C(=O)c2ccccc2C3=O)c1	-1.8	0.7	-0.1	?	60.2*
Cc1ccc(C)c(NS(=O)(=O)c2ccc(OCC(=O)N3CCCC3)cc2)c1	8.1	-0.2	-4.9	0.4	-1.9
O=C1C2C3C=CC(CC3)C2C(=O)N1c1ccc([N+](=O)[O-])cc1 (centres undefined)	-13.5	0.6	-1.6	1.3	-0.9
Cc1ccc(CNc2ccc(O)cc2)cc1	-6.2	1.1	/	?	69.8*
COc1ccc(C(CNC(=O)c2cc3ccccc3o2)N2CCCCC2)cc1 (centres undefined)	66.6*	-0.2	-20.0	-2.2	-21.0
CC1CCCN(CCCOc2ccc(Br)cc2Cl)C1 (centres undefined)	36.5*	-0.4	-21.7	-5.7	-11.3
O=C(Nc1ccccc1O)c1cc2cc(Br)ccc2oc1=O	-9.8	-2.8	-3.8	0.7	-9.0
Cc1cccc(C(=O)NCCC(=O)N2CCc3ccccc3C2)c1	32.1*	0.0	-10.6	-1.8	-4.9
CC(C)c1nc(SCC(=O)Nc2nccs2)c2ccccc2n1	-4.8	0.3	-27.7	-2.5	-5.4
COc1ccc(C(C)=O)cc1COC(=O)Cc1n[nH]c(=O)c2ccccc12	33.1*	0.2	4.5	-3.0	-3.4
COc1cc2[nH]c(=S)nc(NCc3ccc(C)cc3)c2cc1OC	40.6*	-0.1	-4.8	1.3	-10.8
CNC(=O)N(O)C1N(/N=C/c2ccc(C)cc2)C(=S)SC1(C)C (centres undefined)	-4.3	-0.1	-4.0	-3.7	-10.0
Cn1c(=O)c(=O)n(C)c2cc([N+](=O)[O-])c([N+](=O)[O-])cc21	14.4	1.6	6.7	?	54.0*
CCc1ccc(C(=O)NN(C(=O)c2ccc(CC)cc2)C(C)(C)C)cc1	-0.3	-0.5	1.8	-2.3	-15.8
Cc1ccc(NC(=O)C2CCCN(c3nnc(C)c4c(C)n(-c5ccccc5)nc34)C2)c(Cl)c1 (centres undefined)	/	0.5	6.3	/	/
CC(=O)Nc1ccc(NC(=O)COC(=O)c2ccccc2SCC(=O)N2CCCC2)cc1	14.3	0.5	-3.4	-0.6	0.1
SMILES	D2 antag	D2 ag-1	D2 PAM-1	D2 ag-2	D2 PAM-2
CCOC(=O)C1=C(COC(=O)C(CC)c2ccccc2)NC(=O)NC1C (centres undefined)	8.0	0.0	30.1*	0.1	-1.7
O=S(=O)(NCCN1CCCC1)c1cccc2cccnc12	-9.8	0.6	0.5	-2.4	-5.6
[N-]=C=C1C(=O)NC(=O)C([n+]2ccc(-c3ccncc3)cc2)C1c1ccccc1C(F)(F)F (centres undefined)	35.5*	-1.1	3.2	7.0	5.1
CCCCCCNCc1ccc(Br)cc1	30.4*	0.2	-20.8	-2.0	-26.5
Cn1c(CCC(=O)O)nc2cc(S(=O)(=O)N3CCCCC3)ccc21	32.5*	0.5	18.7	5.5	-2.5
COc1ccc(CN2CCNC(=O)C2CC(=O)NCCCC2CCCC2)c(C)c1C (centres undefined)	-7.9	-0.2	-6.5	4.9	-5.8
COc1ccccc1N1CCN(CCCN2CC(=O)N3CCCCC3C2=O)CC1 (centres undefined)	/	/	/	0.2	-21.2
COc1ccc(Cl)c2c1[nH]c1nc(SCc3cccnc3)nnc12	17.4	2.5	-7.5	-4.8	-6.2
